Data taken from PubChem BioAssay AID624465 (National Center for Advancing Translational Sciences (NCATS), 2012).
About 300 (0.083%) of roughly 360,000 compounds were called active. No stated cut-off is given here; in the data, active means activation above about 40%; inconclusive means between about 15% and that limit; inactive means weaker than that. For the sample, actives were picked, then their nearest neighbours and some compounds at random.

Biological target: D(2) dopamine receptor (Homo sapiens) (UniProt P14416)
Sequence (P14416 whole entry, looked up): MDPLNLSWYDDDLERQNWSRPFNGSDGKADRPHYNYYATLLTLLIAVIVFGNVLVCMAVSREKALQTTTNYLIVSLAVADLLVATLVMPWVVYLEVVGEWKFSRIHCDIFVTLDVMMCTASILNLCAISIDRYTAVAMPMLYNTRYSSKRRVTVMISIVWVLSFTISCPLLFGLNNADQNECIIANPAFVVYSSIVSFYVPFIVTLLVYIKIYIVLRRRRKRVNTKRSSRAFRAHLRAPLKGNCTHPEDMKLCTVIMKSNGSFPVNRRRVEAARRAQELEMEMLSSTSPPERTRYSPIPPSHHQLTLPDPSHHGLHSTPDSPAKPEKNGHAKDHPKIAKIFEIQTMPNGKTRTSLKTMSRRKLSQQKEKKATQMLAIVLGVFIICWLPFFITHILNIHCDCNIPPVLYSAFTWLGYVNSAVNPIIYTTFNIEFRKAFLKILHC
Assay: Beta-Arrestin HTS for Positive Allosteric Modulators of the Human D2 Dopamine Receptor: Agonists
Conditions: DiscoveRx PathHunter D2 beta-arrestin, luminescence, 90 min; active compounds read high; 100% = 57 uM dopamine signal
From the text: There is great interest in identifying small molecule ligands for G-protein coupled receptors (GPCRs) as nearly 50% of all FDA-approved drugs target these important receptor proteins. […] Amongst the dopamine receptors (DARs), the D2 is arguably one of the most validated drug targets in neurology and psychiatry. For instance, all receptor-based antiparkinsonian drugs primarily work via stimulating the D2 DAR, whereas all FDA-approved antipsychotic agents are antagonists of this receptor. The D2 DAR is also therapeutically targeted in other disorders such as restless legs syndrome, tardive dyskinesia, Tourette's syndrome, and hyperprolactinemia.
To this end, a miniaturized qHTS screen was developed to be screened against the Molecular Libraries Small Molecule Repository (MLSMR). This assay seeks to identify agonists against the D2 DAR.
NIH Molecular Libraries Probe Production Network [MLPCN]
NIH Chemical Genomics Center [NCGC]
PI Name: David Sibley, National Institutes of Neurological Disorders and Stroke
DiscoveRx D2 cells were thawed from frozen stock and seeded at 2,100 cells/ 3 uL/well media (DiscoveRx Plating Reagent 2) with MultiDrop Combi dispenser (Thermo Scientific, Logan, UT) onto white tissue culture treated 1536-well Aurora plates (Brooks Automation, Chelmsford, MA) and allowed to attach overnight at 37 deg C, 5% CO2. Next, 23 nL/well of compound solutions in DMSO were added with a pintool transfer (Kalypsis, San Diego, CA). As the positive control, 1 uL/well dopamine (EC100, 57 uM final concentration) diluted in buffer (HBSS + 10 mM HEPES + SMB + 0.1% Tween-20) was dispensed to 1 column of each plate. The rest of the plate was dispensed with buffer only, 1 uL/well as well. The cells were stimulated by compounds or dopamine control for 90 minutes at 37 deg C, 5% CO2, after which 1.5 ul/well of DiscoveRx detection reagent was added with BioRAPTR FRD dispenser. The detection reagent was prepared by mixing of Galacton Star Substrate, Emerald II solution and PathHunter buffer (supplied by the assay kit) together at 1:5:19 proportion accordingly just prior to dispensing. The plates were incubated at ambient temperature for 1 hour and then the luminescent signal was read on ViewLux plate reader (PerkinElmer, Waltham, MA).

**Q.** Which activation does the source give for `Oc1ccccc1CNc1ncc(Br)cc1Br` here?
**A.** 0.262% (inactive)

**Q.** `CCCN(CCC)c1c([N+](=O)[O-])c(=O)oc2ccccc12` was tested. Which activation did it give?
**A.** -4.9% (inactive)

**Q.** With `OCCN1CCN(CCO)C1=S` as the compound, how does the activation read?
**A.** -3.52% (inactive)

**Q.** With `COc1ccccc1N1CCN(S(=O)(=O)CCNC(=O)c2ccc(OC(C)C)cc2)CC1` as the compound, how does the activation read?
**A.** 4.66% (inactive)

**Q.** Which activation does the source give for `Cc1nn(-c2ccccc2)c2c1c(C)c(CCC(=O)NCC1CCCO1)c(=O)n2C` (configuration not stated) here?
**A.** -0.567% (inactive)

**Q.** Which activation does the source give for `CN(C(=O)c1cccc(NC(=O)Cc2ccc(NC(=O)C3CCCN(C(=O)C4CCCC4)C3)cc2)c1)C1CCC1` (configuration not stated) here?
**A.** 1.94% (inactive)

**Q.** With `CC(C)c1cccc(C(C)C)c1Nc1cn[nH]c1` as the compound, how does the activation read?
**A.** 8.06% (inactive)

**Q.** With `O=c1ccn([C@@H]2O[C@H](CNS(=O)(=O)c3cc4ccccc4s3)[C@@H](O)[C@H]2O)c(=O)[nH]1` as the compound, how does the activation read?
**A.** -2.86% (inactive)

**Q.** Which activation does the source give for `O=S(=O)(Cc1nnnn1-c1ccccc1)c1ccccc1` here?
**A.** 0.629% (inactive)

**Q.** Which activation does the source give for `CC1=C(C(=O)Nc2cccc(C(=O)NCC(C)c3ccccc3)c2)SCCO1` (configuration not stated) here?
**A.** 2.99% (inactive)

**Q.** For `CCOc1ccc(NC(=O)CN(C)CC(=O)NC(C)c2ccccc2)cc1OCC` (configuration not stated), which activation is on record?
**A.** -5.49% (inactive)

**Q.** `CC1(C(=O)Nc2ccccc2Br)CCN1C(=O)CC1CC1` (configuration not stated) was tested. Which activation did it give?
**A.** -0.948% (inactive)

**Q.** With `Oc1cc2c(cc1O)CN(C(=S)NCCc1ccc(Cl)cc1)CCC2` as the compound, how does the activation read?
**A.** -1.87% (inactive)

**Q.** Which activation does the source give for `O=C(c1ccco1)N1CCN(Cc2cccc(C(F)(F)F)c2)CC1` here?
**A.** 41.8% (active)

**Q.** For `CC(C)c1ccc(N(C(=O)c2ccco2)C(C(=O)NC2CCCC2)c2cccnc2)cc1` (configuration not stated), which activation is on record?
**A.** 1.27% (inactive)

**Q.** With `O=C(O)C1CCN1C1CCCCC1` (configuration not stated) as the compound, how does the activation read?
**A.** -0.715% (inactive)

**Q.** How did the activation turn out when `Cc1cc(C)cc(C(=O)N(CCc2ccccc2)C2=CC3CCC(C2)N3C)c1` (configuration not stated) was run?
**A.** 0.198% (inactive)

**Q.** Which activation does the source give for `Nc1ncnc2c1ncn2[C@@H]1O[C@H](C(=O)N2CCCN(Cc3ccccc3F)CC2)[C@@H](O)[C@H]1O` here?
**A.** -3.13% (inactive)

**Q.** With `O=C(Nc1ccc(Cl)c(Cl)c1)N1CC=C(c2ccccc2)CC1` as the compound, how does the activation read?
**A.** -2.15% (inactive)

**Q.** How did the activation turn out when `CCN1CCN(C(=O)/C=C\C(=O)O)CC1` was run?
**A.** -0.987% (inactive)

**Q.** Which activation does the source give for `CSc1nnc2c(n1)OC(c1cn(C)c3ccccc13)N(C(C)=O)c1ccccc1-2` (configuration not stated) here?
**A.** -3.75% (inactive)

**Q.** With `Cc1cccc2nc(CNc3ccc(F)cc3)cn12` as the compound, how does the activation read?
**A.** -2.67% (inactive)

**Q.** How did the activation turn out when `O=C(O)CCCC(=O)Nc1ccc(Oc2cccc(C(F)(F)F)c2)nc1` was run?
**A.** -2.77% (inactive)

**Q.** For `COc1cccc(OC)c1OCCN1CCN(C(=O)c2ccco2)CC1`, which activation is on record?
**A.** 44.2% (active)

**Q.** How did the activation turn out when `COCc1[nH][nH]c(=O)c1C=Nc1ccc(F)cc1F` was run?
**A.** -3.8% (inactive)

**Q.** `Cc1ccc(Cl)cc1NC(=O)C1CCN(S(C)(=O)=O)CC1` was tested. Which activation did it give?
**A.** -3.51% (inactive)

**Q.** Which activation does the source give for `Cc1cc(C)cc(N(CC(=O)N2CC=C(c3ccccc3)CC2)S(=O)(=O)c2c(C)noc2C)c1` here?
**A.** 0.128% (inactive)

**Q.** With `CN1OC[C@@H]2CN(C(=O)c3cccnc3)[C@H](c3ccc(N4CCCCC4)cc3)C[C@@H]21` as the compound, how does the activation read?
**A.** -5.55% (inactive)

**Q.** With `CCOc1ccc(C(=O)NCC(=O)N2CCN(c3ccc(C(F)(F)F)cn3)CC2)cc1` as the compound, how does the activation read?
**A.** 9.96% (inactive)

**Q.** With `COc1ccc(CCn2c(NN=C3CCCC3)nc3c2c(=O)[nH]c(=O)n3C)cc1` as the compound, how does the activation read?
**A.** 46% (active)

**Q.** `COc1ccc(N2C(=O)C3C(C2=O)C(C(=O)c2ccccc2)N2CCCC32)cc1` (configuration not stated) was tested. Which activation did it give?
**A.** -3.43% (inactive)

**Q.** `COc1ccc(OCc2nnc3n2N=C(c2ccccc2)C(CC(=O)O)S3)cc1` (configuration not stated) was tested. Which activation did it give?
**A.** -4.75% (inactive)

**Q.** `O=C(Nc1ccccc1N1CCOCC1)c1ccc(OCc2cscn2)cc1` was tested. Which activation did it give?
**A.** 9.98% (inactive)

**Q.** Which activation does the source give for `CCCc1cc(=O)[nH]c(SCC(=O)c2c(N)n(CC(C)C)c(=O)n(C)c2=O)n1` here?
**A.** -5.56% (inactive)

**Q.** How did the activation turn out when `Cc1csc(NC(=O)CSc2nnc(-c3cccnc3)o2)n1` was run?
**A.** -2.74% (inactive)

**Q.** How did the activation turn out when `CCOC(=O)C(NS(=O)(=O)c1ccc(C)cc1)(C(F)(F)F)P(=O)(OCC(C)C)OCC(C)C` (configuration not stated) was run?
**A.** -3.61% (inactive)

**Q.** How did the activation turn out when `COc1cc(C(=O)Nc2cc(C(F)(F)F)ccc2N2CCOCC2)ccc1O` was run?
**A.** -0.449% (inactive)

**Q.** `CC1CCc2c(sc3c2C2=NS(=O)(=O)CCN2C=N3)C1` (configuration not stated) was tested. Which activation did it give?
**A.** -1.75% (inactive)

**Q.** For `O=c1onc(-c2c(F)cccc2F)n1-c1ccccc1Cl`, which activation is on record?
**A.** 58.1% (active)

**Q.** With `CCOc1ccc(CC(=O)NCCS(=O)(=O)N2CCN(c3ccccc3)CC2)cc1` as the compound, how does the activation read?
**A.** 0.195% (inactive)

**Q.** `O=S(=O)(NCCS(=O)(=O)N1CCN(c2ccccc2)CC1)c1ccc(F)cc1` was tested. Which activation did it give?
**A.** -3.38% (inactive)

**Q.** How did the activation turn out when `Brc1cnc2ccccc2c1N1CCCCC1` was run?
**A.** -0.246% (inactive)

**Q.** Which activation does the source give for `COc1ccc(S(=O)(=O)N(C)C[C@@H]2Oc3ccc(NS(=O)(=O)c4cn(C)cn4)cc3C(=O)N([C@@H](C)CO)C[C@@H]2C)cc1` here?
**A.** -2% (inactive)

**Q.** Which activation does the source give for `CC(=O)c1nnn(-c2ccc(Cl)cc2C#N)c1C` here?
**A.** -0.344% (inactive)

**Q.** How did the activation turn out when `O=C(Nc1ccc(N2CCOCC2)nc1)c1c(F)cccc1F` was run?
**A.** -1.59% (inactive)

**Q.** For `C/C(=N\NC(=O)c1ccc(CSc2nc(C)cc(C)n2)cc1)C1CCCCC1`, which activation is on record?
**A.** 2.32% (inactive)

**Q.** For `CCCNC(=O)c1cc(C2CCCCN2C(=O)OC)on1` (configuration not stated), which activation is on record?
**A.** -5.6% (inactive)

**Q.** Which activation does the source give for `Cc1ccc(S(=O)(=O)N(CC(=O)Nc2cccc([N+](=O)[O-])c2)Cc2ccc(Cl)cc2)cc1` here?
**A.** -7.47% (inactive)

**Q.** Which activation does the source give for `CC(OC(=O)CNS(=O)(=O)/C=C/c1ccccc1)C(=O)Nc1ccc(S(=O)(=O)N2CCCC2)cc1` (configuration not stated) here?
**A.** 0.137% (inactive)

**Q.** Which activation does the source give for `Cc1noc(C)c1C(=O)NC(C)c1ccc2c(c1)OCO2` (configuration not stated) here?
**A.** 2.73% (inactive)

**Q.** Which activation does the source give for `CC1(C)C(=O)C2(CCCCC2)C(=O)OC1c1cccs1` (configuration not stated) here?
**A.** -2.99% (inactive)

**Q.** With `COc1ccc(S(=O)(=O)N(C)C[C@H]2OCc3cnnn3CCCC(=O)N([C@H](C)CO)C[C@H]2C)cc1` as the compound, how does the activation read?
**A.** 4.14% (inactive)

**Q.** Which activation does the source give for `CCS(=O)(=O)N1CCC(N2CCN(c3ccccc3)CC2)CC1` here?
**A.** 45.9% (active)

**Q.** How did the activation turn out when `Cc1c(NC(=O)C(C)OC(=O)c2cc3c4ccccc4n(C)c3s2)c(=O)n(-c2ccccc2)n1C` (configuration not stated) was run?
**A.** -5.25% (inactive)

**Q.** `CC(=O)NC(c1ccccc1)c1nc(-c2ccccc2C)cs1` (configuration not stated) was tested. Which activation did it give?
**A.** 73.4% (active)

**Q.** Which activation does the source give for `Cc1ccc(CN2CCN(/N=C/c3cccnc3)CC2)c(C)c1` here?
**A.** -1.75% (inactive)

**Q.** How did the activation turn out when `O=C(OCC(=O)N1CCN(C(=O)c2ccco2)CC1)c1c(Cl)cccc1Cl` was run?
**A.** -10.9% (inactive)
